Here are results for 34 compounds from PubChem BioAssay (EPA / NIEHS).

Calls of active or inactive are those of the source. The calls were made as follows: active = hit-call score of the fitted dose curve at least 0.9, where 1 is the maximum; inactive = score below 0.9.

The target of the assay is Transcription factor E2F1 (Homo sapiens) (UniProt Q01094). Put plainly: ATG_E2F_CIS: Attagene CIS-FACTORIAL HepG2 Assay for human E2F Transcription Factor 1 (AID 2282935). The note with it: HepG2 Attagene cis-reporter, E2F reporter RNA transcripts; actives raise or lower the signal. The method in brief: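 First, HepG2 cells were transfected with reporter transcription units. Next, they were dosed for 24 h. Then RNA was isolated, converted to cDNA, PCR-amplified, FAM-labeled, HpaI-digested and analyzed by capillary electrophoresis.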
Transcription factor E2F1 (Homo sapiens), sequence (Q01094 whole entry, looked up): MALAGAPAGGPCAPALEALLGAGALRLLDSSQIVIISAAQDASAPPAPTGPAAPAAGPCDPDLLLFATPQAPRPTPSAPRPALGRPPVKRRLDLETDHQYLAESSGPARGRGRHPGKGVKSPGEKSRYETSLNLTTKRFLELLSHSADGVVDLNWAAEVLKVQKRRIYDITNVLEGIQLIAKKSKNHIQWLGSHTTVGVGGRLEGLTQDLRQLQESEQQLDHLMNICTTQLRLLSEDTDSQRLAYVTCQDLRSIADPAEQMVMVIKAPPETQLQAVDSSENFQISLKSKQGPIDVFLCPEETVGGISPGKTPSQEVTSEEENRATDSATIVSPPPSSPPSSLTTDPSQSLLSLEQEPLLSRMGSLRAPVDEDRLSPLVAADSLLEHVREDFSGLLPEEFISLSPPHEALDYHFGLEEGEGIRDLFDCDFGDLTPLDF
`COCCOCCOCCOCCOC`: the result was inactive.

Turning to `N=c1ccn2c(n1)O[C@H]1[C@H](O)[C@@H](CO)O[C@H]12`, the result was inactive.

With `O=C1CCCCCCCCCCC(=O)OCCO1`, the call was inactive.

As to `CCCCC/C=C\C/C=C\CCCCCCCC(=O)OC`, the compound was classed as inactive.

For `O=CC1CC1`, the compound was called inactive.

As for `COC(=O)c1sccc1S(N)(=O)=O`, the call was inactive.

On to `CC1(C)S[C@@H]2[C@H](NC(=O)COc3ccccc3)C(=O)N2[C@H]1C(=O)O`, for which the compound was classed as inactive.

Take `[Cl][In]([Cl])[Cl]`: the compound was classed as inactive.

In the case of `CCO[Si](CCCN=C=O)(OCC)OCC`, the compound was classed as inactive.

As for `[Cl][Nd]([Cl])[Cl]`, the compound was called inactive.

`O=Nc1ccc(O)cc1`: the compound was called inactive.

With `Cc1ccc(C2OC[C@@H]3OC(c4ccc(C)cc4)O[C@H]([C@H](O)CO)[C@@H]3O2)cc1` (some centres undefined), the outcome was inactive.

Turning to `O=C(c1ccc(O)cc1)c1ccc(O)cc1O`, the outcome was inactive.

For `CCCOC(=O)CCCCC(=O)OCCC`, the result was inactive.

Take `O=C1C=CC(=O)O1`: the call was inactive.

Turning to `O=S1(=O)OC(c2ccc(O)cc2)(c2ccc(O)cc2)c2ccccc21`, the compound was classed as inactive.

`O=C(O)CC(C(=O)O)C(CC(=O)O)C(=O)O` (centres undefined): the result was inactive.

For `[Cl][Bi]([Cl])([c]1ccccc1)([c]1ccccc1)[c]1ccccc1`, the call was inactive.

As to `COC(=O)/C=C\C(=O)O`, the outcome was inactive.

On to `OCCN(CCO)c1ccccc1`, for which the call was inactive.

`c1ccc2c(c1)ccc1cc3c(ccc4ccccc43)cc12`: the compound was classed as inactive.

For the compound `NCCCN1CCN(CCCN)CC1`, the compound was classed as inactive.

As to `COc1cc(NC(=O)CC(C)=O)c(OC)cc1Cl`, the outcome was inactive.

Turning to `O=c1[nH]nc(-c2ccc([N+](=O)[O-])o2)o1`, the outcome was inactive.

`CC(=O)C=CC1C(C)=CCC(C)C1(C)C` (centres undefined): the compound was called inactive.

In the case of `CCCCCCCC[N+](C)(CCCCCCCC)CCCCCCCC`, the compound was classed as inactive.

On to `CCCCCC/C=C\CCCCCCCC(=O)O`, for which the result was inactive.

Consider `CCCCCCCC/C=C\CCCCCCCC(=O)O`, for which the outcome was inactive.

For the compound `Oc1ccc(Cl)cc1Cc1cc(Cl)ccc1O`, the compound was classed as inactive.

Regarding `COCCCOCCCOC`, the result was inactive.

In the case of `CCCCCCCC(C)=O`, the outcome was inactive.

As to `C1=CCCC1`, the compound was called inactive.

As to `CCCCCCCCc1ccc(Nc2ccc(CCCCCCCC)cc2)cc1`, the result was inactive.

`NC(=O)N=NC(N)=O`: the compound was called inactive.
